# This is a sample that favours compounds with a hit; in the whole collection about 0.91% have one here.
# TRb-SRC2 inh: disrupts binding of human TR beta to SRC2; P10828; TRbeta-SRC2 peptide binding, fluorescence polarization; receptor liganded with 1 µM T3; Potency, µM (doses to about 106 µM), usual class: inhibitors; 280,000 compounds, 0.065% hits; AID 1469; also: nearly all actives have a fitted effect of over 50% in size
#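 Compounds were added to 0.6 uM TRb ligand-binding domain and 20 nM Texas Red-labeled SRC2 peptide in Tris buffer containing 1 uM T3, incubated 5 hr at ambient temperature, then read by fluorescence polarization.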
# APE1 inh-1: APE1 (human) endonuclease inhibition. P27695. recombinant APE1, TAMRA/BHQ-2 abasic DNA cleavage fluorescence. Potency, µM (titrated, usually from 65.8 µM), actives largely listed as inhibitors. 350,000 compounds, 0.35% hits. AID 2517; also: nearly all actives have a fitted effect of over 55% in size
#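 Endonuclease cleavage of a quenched abasic-site DNA duplex (50 nM) by APE1 (0.75 nM) was tracked by TAMRA dequenching. Compounds were preincubated with enzyme 15 min at room temperature; data normalized to buffer-only and DMSO wells plus NSC13755 control.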
# RECQ1 inh-1: RECQ1 (human) helicase inhibition. P46063. RECQ1 DNA unwinding, red fluorescence kinetic read. Potency, µM (doses to about 57.3 µM), usual class: inhibitors. 240,000 compounds, 0.54% hits. AID 2549; also: nearly all actives have a fitted effect of over 30% in size
#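 50 nM RECQ1T1 preincubated 15 min with compound in Tris pH 8.0 buffer with MgCl2, DTT, Tween-20 and 2.5 ug/ml poly(dI-dC); started with 200 nM TAMRA/BHQ-2 forked duplex and 2 mM ATP. Unwinding read as fluorescence (525/598 nm), two reads 2 h apart.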
# TexasRed fluor: counter-screen for TRb-SRC2 inhibitors: fluorescence interference; TRb/SRC2 Texas Red total fluorescence interference; Potency, µM (highest dose often 106 µM); 280,000 compounds, 0.29% hits; active = well fitted curve in either direction with a large enough effect; inconclusive = small, poorly fitted or top-dose-only effect
#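 Human TRβ ligand-binding domain (0.6 uM) and Texas Red SRC2 peptide (20 nM) in Tris buffer with 1 uM T3 and 5% DMSO were incubated with pinned compound for 5 hr at ambient temperature. Total fluorescence was computed as S + 2P (555/632 nm).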
# WRN helicase inh: inhibitors of human WRN helicase; Potency, µM (top dose mostly 114 µM), actives largely listed as inhibitors; 360,000 compounds, 0.46% hits; Q14191; WRN helicase unwinding, fluorescent forked duplex, kinetic; AID 651768; also: nearly all actives have a fitted effect of over 55% in size
# Target sequence (Q14191 whole entry, looked up): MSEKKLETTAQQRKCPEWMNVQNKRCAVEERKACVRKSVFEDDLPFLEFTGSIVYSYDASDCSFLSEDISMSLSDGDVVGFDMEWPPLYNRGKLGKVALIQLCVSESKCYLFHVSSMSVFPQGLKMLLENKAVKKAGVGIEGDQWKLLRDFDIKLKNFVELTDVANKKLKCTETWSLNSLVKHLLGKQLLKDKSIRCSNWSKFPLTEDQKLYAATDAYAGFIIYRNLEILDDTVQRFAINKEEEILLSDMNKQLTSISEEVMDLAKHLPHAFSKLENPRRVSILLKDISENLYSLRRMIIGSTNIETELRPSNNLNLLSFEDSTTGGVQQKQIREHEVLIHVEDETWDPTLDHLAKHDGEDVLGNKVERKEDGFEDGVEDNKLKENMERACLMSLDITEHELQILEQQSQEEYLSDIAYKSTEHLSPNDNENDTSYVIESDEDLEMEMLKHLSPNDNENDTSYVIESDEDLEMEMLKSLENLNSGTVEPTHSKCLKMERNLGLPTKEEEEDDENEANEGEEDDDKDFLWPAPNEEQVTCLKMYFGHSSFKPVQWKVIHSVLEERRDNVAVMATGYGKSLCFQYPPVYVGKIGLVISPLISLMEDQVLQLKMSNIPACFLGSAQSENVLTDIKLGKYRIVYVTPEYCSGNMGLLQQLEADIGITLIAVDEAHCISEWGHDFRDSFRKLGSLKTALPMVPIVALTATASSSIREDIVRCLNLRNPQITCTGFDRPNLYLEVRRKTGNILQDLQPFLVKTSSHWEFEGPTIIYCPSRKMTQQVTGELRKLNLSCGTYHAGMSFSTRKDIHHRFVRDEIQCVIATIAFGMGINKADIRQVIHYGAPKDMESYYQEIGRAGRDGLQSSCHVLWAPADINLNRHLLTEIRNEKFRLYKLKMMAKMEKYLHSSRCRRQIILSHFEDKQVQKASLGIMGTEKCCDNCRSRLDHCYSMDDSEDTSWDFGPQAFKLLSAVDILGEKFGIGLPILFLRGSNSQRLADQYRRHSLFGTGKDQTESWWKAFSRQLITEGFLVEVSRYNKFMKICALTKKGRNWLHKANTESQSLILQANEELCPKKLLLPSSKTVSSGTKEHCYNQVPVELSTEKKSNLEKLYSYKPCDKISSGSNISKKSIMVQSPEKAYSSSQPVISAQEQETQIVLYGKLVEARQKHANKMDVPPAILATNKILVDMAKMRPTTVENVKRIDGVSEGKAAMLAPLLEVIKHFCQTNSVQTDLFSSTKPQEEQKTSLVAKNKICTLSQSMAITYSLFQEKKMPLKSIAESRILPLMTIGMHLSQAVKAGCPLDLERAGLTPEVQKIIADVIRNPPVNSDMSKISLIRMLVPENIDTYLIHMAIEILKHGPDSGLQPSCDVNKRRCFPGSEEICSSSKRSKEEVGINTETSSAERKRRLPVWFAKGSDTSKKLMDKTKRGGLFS
#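 WRN at 20 nM final was preincubated with compound for 15 min at room temperature; reaction started with 100 nM forked duplex oligonucleotide carrying fluorophore and quencher plus 2 mM ATP (final). Unwinding followed kinetically by red fluorescence (ex 525/em 598 nm).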
# BLM inh-1: blocks DNA unwinding by human BLM helicase. P54132. recombinant BLM DNA unwinding, fluorescence dequenching. Potency, µM (top dose mostly 56.1 µM), most hits filed as inhibitors. 350,000 compounds, 0.2% hits. AID 2528; also: nearly all actives have a fitted effect of over 35% in size
# DNA dye displace: counter-screen for APE1 inhibitors: DNA dye displacement; Potency, µM (highest dose often 28.5 µM), hits mostly inhibitors; shares compounds with APE1 inh-1; 480 compounds, 7% hits; AID 2564; DNA fluorescent dye displacement counterscreen, fluorescence;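 also: loss of thiazole orange fluorescence as the dye is displaced from duplex DNA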
# Endo IV inh: blocks E. coli endonuclease IV DNA cleavage; AID 2565; 560 compounds, 4% hits; Potency, µM (series often up to 27.1 µM), usual class: inhibitors; shares compounds with APE1 inh-1; E. coli Endo IV, fluorogenic AP-site DNA cleavage
# APE1 inh-2: APE1 (human) endonuclease inhibition, confirmation; Potency, µM (highest dose often 57.1 µM), actives largely listed as inhibitors; purified APE1, fluorogenic abasic-site DNA cleavage; shares compounds with APE1 inh-1; 750 compounds, 44% hits; also: nearly all actives have a fitted effect of over 30% in size
# APE1 FP inh: compounds that displace a DNA probe from human APE1 | APE1 binding to TAMRA-labelled double-stranded DNA, fluorescence polarization displacement | shares compounds with APE1 inh-1 | AID 2573 | Potency, µM (series often up to 28.5 µM), actives largely listed as inhibitors | 480 compounds, 7% hits
# BLM inh-2: confirmation of inhibitors of human Bloom syndrome helicase BLM; shares compounds with BLM inh-1; BLM DNA unwinding, fluorescence quenching, biochemical; Potency, µM, most hits filed as inhibitors; 220 compounds, 40% hits;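 also: strand separation dequenches TAMRA so unwinding raises red fluorescence; series mostly up to about 69 µM; nearly all actives have a fitted effect of over 45% in size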
# RECQ1 conf: confirmation of human RECQ1 helicase inhibitors; shares compounds with RECQ1 inh-1; RECQ1 helicase DNA unwinding, fluorescence; Potency, µM (titrated, usually from 229 µM), actives largely listed as inhibitors; 610 compounds, 28% hits; AID 2708; also: nearly all actives have a fitted effect of over 45% in size
# ADP FP counter: counter-screen for RECQ1 inhibitors: ADP displacement. ADP fluorescence polarization displacement counterscreen. Potency, µM (doses to about 228 µM), hits mostly inhibitors. 530 compounds, 27% hits. shares compounds with RECQ1 inh-1; also: nearly all actives have a fitted effect of over 45% in size
# RECQ1 inh-2: confirmation of human RECQ1 helicase inhibitors; shares compounds with RECQ1 inh-1; recombinant RECQ1 DNA unwinding, red fluorescence; Potency, µM (doses to about 119 µM), most hits filed as inhibitors; 1,100 compounds, 15% hits; also: nearly all actives have a fitted effect of over 50% in size
# Hits are given with their value; 0 = inactive; ? = inconclusive; - = no result given; ! = not active in a repeat; [ ] = dose if it differs, or a comment. Unless noted, calls follow the shape of the dose curve; as a rule, active = well fitted curve in the direction sought with a large enough effect; inconclusive = small, poorly fitted or top-dose-only effect, or another doubt; inactive = no such curve, though single readings can be large; an effect the other way counts as inactive or inconclusive.
SMILES,TRb-SRC2 inh,APE1 inh-1,RECQ1 inh-1,TexasRed fluor,WRN helicase inh,BLM inh-1,DNA dye displace,Endo IV inh,APE1 inh-2,APE1 FP inh,RECQ1 conf,ADP FP counter,others
Cc1c(F)cccc1Cn1cnc2c(cnn2C(C)(C)C)c1=O,-,0,-,-,-,-,-,-,-,-,-,-,
O=C(Cn1cnc2sc(-c3ccccc3)cc2c1=O)NCc1ccco1,0,31.6µM,20µM,0,56.2µM,17.8µM,0,0,8.91µM,?,39.8µM,0,BLM inh-2=?
C=CCNC(=O)c1cc(-c2cccs2)on1,-,0,-,-,-,-,-,-,-,-,-,-,
Cc1ccc(C(=O)O)cc1-n1c(C)cc(C=O)c1C,0,?,0,0,0,0,-,-,?,-,-,-,
COc1ccc(-n2c(C)cc(/C=C/c3nc(O)c([N+](=O)[O-])c(=O)[nH]3)c2C)cc1,0,?,?,0,0,0,-,-,-,-,-,-,RECQ1 inh-2=?
Cc1ccccc1NC(=O)CSc1nnc(-c2ccco2)c(-c2ccco2)n1,0,4.5µM,0,0,40µM,0,0,0,16µM,0,-,-,
COc1ccc2nc(N3CCCCC3)c(C#N)cc2c1,0,0,0,0,0,0,-,-,?,-,-,-,
CCOC(=O)N1CCc2c(sc3c2c(=O)n(Cc2ccccc2)c(=O)n3CC(=O)Nc2ccccc2F)C1,0,-,-,0,-,0,-,-,-,-,-,-,
CCCCCN(CCCCC)C(=O)[C@H](CCC(=O)O)NC(=O)[C@H](Cc1ccc(OP(=O)(O)O)cc1)NC(C)=O,0,0,0,?,-,0,-,-,-,-,-,-,
CCN1/C(=C/C=C/c2oc3ccc4ccccc4c3[n+]2CC)Oc2ccc3ccccc3c21,10µM,25µM,0,50µM[fluorescent],?,0,0,3.2µM,8.9µM,0,-,-,
O=C(CSc1nc(-c2ccc(F)cc2)nc2c1Cc1ccccc1O2)Nc1ccc(C(=O)O)cc1,0,?,?,0,?,8.91µM,3.16µM,?,4.47µM,0,-,-,BLM inh-2=28.9µM
NNC(=O)c1cc(O)c(O)c(O)c1,0,0.891µM,3.16µM,0,0,?,0,0,3.98µM,0,0,0,
CCc1cc2c(=O)c(-c3nc4ccccc4n3C)coc2c(CN2CCN(C)CC2)c1O,0,?,?,0,0,0,-,-,?,-,-,-,
O=C(COC(=O)c1cc2c(s1)CCC2)Nc1ccc(F)cc1,0,15.8µM,22.4µM,0,?,15.8µM,?,0,10µM,?,-,-,BLM inh-2=?;RECQ1 inh-2=?
CCN(CC)CCNc1cccc2sc3ccccc3c(=O)c12,-,-,-,-,0,-,-,-,-,-,-,-,
CC(C)[N+](C)(CCOC(=O)C1c2ccccc2Oc2ccccc21)C(C)C,0,8.91µM!,?,0,0,0,-,0,0,-,-,-,
COc1ccc(C(=O)CSc2nnc(-c3ccco3)c(-c3ccco3)n2)cc1,0,18µM,0,0,?,?,?,0,?,?,-,-,
CCCCC1=CC2=C(c3ccco3)C(=O)C(C)(OC(=O)c3ccc(OC)cc3)C(=O)C2=CN1Cc1ccccc1 (stereo unspecified),0[11.2 µM],0[12.4 µM],?,0[11.2 µM],0,0[12.4 µM],-,-,-,-,-,-,RECQ1 inh-2=0
O=C(NCCS(=O)(=O)NCC1CCCO1)c1ccccc1 (stereo unspecified),-,0,-,-,0,-,-,-,-,-,-,-,
COc1ccc(NC(=O)Nc2nnc(N(CC(C)C)CC(C)C)s2)c(OC)c1,0,-,-,0,-,0,-,-,-,-,-,-,

# Screening data deposited in PubChem by National Center for Advancing Translational Sciences (NCATS).
